tim23-1 inh: inhibits growth of tim23-1 mutant yeast; S. cerevisiae tim23-1 growth, BacTiter-Glo luminescence, 24 h; inhibition, % at 20 µM; 330,000 compounds, 1.3% hits;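 active = growth inhibition of the mutant yeast at or above 50%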;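 note: temperature-sensitive mutant grown at 25 °C; plate controls were DMSO-treated mutant yeast for no effect and medium wells lacking yeast for full effect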
PfHsp90 set2: inhibits growth of yeast expressing Plasmodium falciparum Hsp90. S. cerevisiae expressing PfHsp90, BacTiter-Glo ATP, 48 h; yeast lacking PDR1 and PDR3 efflux regulators. inhibition, % at 9.4 µM. 310,000 compounds, 0.32% hits. AID 504621;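 active = every replicate shows inhibition above about 80%, whatever the replicate mean, limit read from the data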;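 note: 0% = DMSO neutral controls and 100% = 20 µM radicicol positive controls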
tim10-1 inh: tim10-1 yeast growth inhibition; S. cerevisiae tim10-1 ts strain growth, BacTiter-Glo, 24 h; inhibition, % at 20 µM; 330,000 compounds, 2.2% hits;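 active = inhibition of at least 40%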;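 note: mutant grown at 25 °C; 0% = DMSO wells with yeast and 100% = wells holding no yeast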
TIM10 inh: inhibits growth of TIM10 yeast strain; 330,000 compounds, 1.4% hits; S. cerevisiae TIM10 strain growth, BacTiter-Glo luminescence, 24 h; AID 463195; inhibition, % at 10 µM;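 active = inhibition of 40% or more at the single tested concentration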;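 note: wild-type TIM10 isogenic control strain grown at permissive 25 °C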
Mot1-301 SUMO: SUMOylation pathway inhibition by Mot1-301 growth rescue. S. cerevisiae Mot1-301 growth rescue, ATP luminescence, 38.5C; percent above DMSO median, 100 means doubled. 320,000 compounds, 1% hits. growth rescue, % at 18.8 µM;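 active = every valid replicate shows activation above 250% relative to neutral control wells; inactive = the rest, any valid replicate at or below 250%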;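 note: OY570 slx delta 5 strain wells were the positive control but not used for scaling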
Mot1 SUMO dose: yeast SUMO pathway inhibition in dose response; growth activity, percent, % at 42 µM; S. cerevisiae Mot1-301 galactose growth, ATP luminescence, 24 h; -100 = growth of slx-deleted rescue strain; shares compounds with Mot1-301 SUMO; 2,300 tested, under 10 active;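 active = Signal drops as the depositor expects, and the fitted half-maximal dose is no more than ten times the top valid tested dose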;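 note: more negative values mean stronger growth rescue toward the control strain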
An asterisk follows results filed as active; i = inactive; x = no result given; + = active, no number; [ ] = dose if it differs, or a comment. An excerpt weighted towards active compounds, which were near 4.4% of everything screened.

SMILES | tim23-1 inh | PfHsp90 set2 | tim10-1 inh | TIM10 inh | Mot1-301 SUMO | Mot1 SUMO dose
C/C(CC(=O)Nc1ccc2ccccc2c1)=N\NC(=O)c1ccc(O)c(O)c1 | 26.4 | 14.7 | 18.0 | -0.5 | -13.9 | x
Cc1cc(OCC(=O)O/N=C(\N)c2ccccc2)ccc1Cl | x | -1.5 | x | x | -18.5 | x
CC1CCCN(C(=O)Cc2ccc(F)cc2)C1 (centres undefined) | -0.5 | x | 7.1 | -3.2 | 407.6* | -0.2
O=C(COC(=O)c1cc(S(=O)(=O)N2CCCC2)ccc1O)Nc1ccc(F)cc1F | 10.2 | -13.1 | 5.4 | 6.9 | 37.4 | x
N#Cc1cn(CCCOc2ccccc2)c2ccccc12 | -12.4 | -17.6 | 6.4 | -20.2 | -5.4 | x
Fc1ccccc1OCCCn1ccnc1 | 3.9 | 12.9 | 3.8 | -6.1 | -1.6 | x
CCCNC(=O)c1cc2c(C(F)(F)F)nn(C)c2s1 | 5.9 | 20.4 | -13.0 | -14.8 | 859.1* | -0.1
COCCNC(=O)NC(=O)CSc1nc(C)c(C)c(C)n1 | 20.4 | -0.9 | 1.6 | -21.7 | 494.4* | 0.6
Cc1cc2ncc(C(=O)N=CN(C)C)cn2n1 | -0.2 | -5.7 | 1.5 | 5.0 | 498.2* | 0.0
CC(NC(=O)/C(C#N)=C/c1ccc(N2CCOCC2)cc1)c1ccccc1 (centres undefined) | 32.9 | -78.3 | 17.6 | 21.8 | -3.2 | x
COC(=O)c1sc2ccccc2c1NC(=O)c1ccc(S(=O)(=O)N2CCCC(C)C2)cc1 (centres undefined) | -6.6 | 28.6 | 1.7 | -5.3 | 511.3* | -0.2
Cc1ccc(NC(=S)NCCSc2ccc(Cl)cc2)cc1 | 36.4 | -4.8 | 38.4 | 32.2 | 22.2 | x
C[N+]1(C)CCC(=C(c2ccccc2)c2ccccc2)CC1 | -7.8 | 4.0 | 4.1 | 2.6 | 79.1 | x
CCN(CC(=O)Nc1c(F)cccc1F)C(=O)c1nn(C)c(=O)c2ccccc12 | 15.7 | 19.0 | 4.9 | 4.7 | 5.6 | x
COc1ccc(OCC(=O)NC2CCCN(Cc3ccc(Cl)cc3)C2)cc1 (centres undefined) | 9.4 | -4.9 | 16.5 | 4.8 | 249.6 | x
CCCCN1C(=O)C(=O)N(CC(=O)c2cc(C)n(C3CC3)c2C)C1=O | 13.2 | 24.8 | -0.2 | -16.0 | 6.5 | x
COc1cc([C@@H]2CC=C(C(=O)O)[C@H](c3ccccc3F)N2S(=O)(=O)c2ccc(C)cc2)cc(OC)c1OC | -9.1 | -3.4 | -13.9 | 11.2 | 662.1* | -0.7
O=C(NNc1ccccc1)C(CCO)C(=O)NNc1ccccc1 | -19.5 | -46.1 | -31.3 | -112.9 | 403.6* | 0.4
COC(=O)[C@]1(Cc2ccccc2)N[C@H](CN(C)C(=O)c2ccc(F)cc2)[C@@H]2C(=O)N(Cc3ccccc3)C(=O)[C@@H]21 | 17.9 | 8.3 | 16.1 | 13.7 | 17.2 | x
CSc1ncccc1C(=O)OCC(=O)N(C)c1c(N)n(Cc2ccccc2)c(=O)[nH]c1=O | -4.7 | x | 4.9 | 0.1 | -9.4 | x
Cc1cccc(-n2ccc(=O)c(C(=O)Nc3ccc(S(=O)(=O)Nc4onc(C)c4C)cc3)n2)c1 | 6.1 | -19.7 | 1.0 | 12.5 | 7.8 | x
C/C(CC(=O)Nc1cccnc1)=N\NC(=O)C(C)Oc1ccc(Cl)cc1Cl (centres undefined) | 15.8 | 6.1 | 6.2 | -3.5 | 671.3* | -0.2
CCCCCC(=O)Nc1ccc(C(=O)CN2C(=O)NC3(CCCCCC3)C2=O)cc1 | 12.5 | 7.2 | -9.0 | -11.5 | -9.7 | x
C=CCn1c(SCC(=O)Nc2ccc(Br)cc2)nc(O)c(CC)c1=O | 10.9 | 3.3 | 6.8 | 3.0 | -19.0 | x
CC1(OC(=O)CCc2ccccc2)C(=O)C=C2C=C(c3ccc(C#N)cc3)N(CC3CC3)C=C2C1=O (centres undefined) | 15.4 | x | 16.0 | 15.4 | 588.6* | 0.2
SMILES | tim23-1 inh | PfHsp90 set2 | tim10-1 inh | TIM10 inh | Mot1-301 SUMO | Mot1 SUMO dose
N#CC1=C(SCC(N)=O)NC(=O)CC1c1ccccc1Cl (centres undefined) | 30.7 | -10.0 | 31.5 | 4.2 | 612.8* | -0.3
COC(=O)c1ccc(Cn2cc(Cl)cn2)cc1 | 6.9 | -3.1 | 6.4 | 0.1 | 652.1* | 1.1
CC(=O)Oc1ccc2oc(-c3ccccc3)c(C(N)=O)c2c1 | -2.7 | x | -6.8 | -15.8 | 2.1 | x
COc1ccccc1OCCCn1cc(C#N)c2ccccc21 | 15.6 | -4.5 | 19.7 | -4.4 | 832.2* | -0.2
COc1ccccc1C1(CC(=O)Nc2nccs2)CCOC(C(C)C)C1 (centres undefined) | 30.7 | x | 39.4 | 8.7 | 18.8 | x
CCN(CC(=O)NCc1ccc(Cl)cc1)C(=O)Cc1ccc(OC)cc1 | 2.9 | -0.2 | 7.4 | 3.1 | 0.1 | x
COc1ccc(NC(=O)c2ccc(COc3ccccc3OC)o2)cc1OC | 27.0 | 2.1 | 10.7 | 22.8 | 476.2* | 0.0
COc1ccc(C(=O)Nn2c(SCC(=O)NCc3ccccc3)nc3ccccc3c2=O)cc1 | 6.4 | -104.4 | 20.0 | -12.7 | + | 0.0
O=C1C2CCCCN2C(=O)N1CCCCN1CCN(c2ccccc2Oc2ccccc2)CC1 (centres undefined) | -11.9 | 11.4 | -52.9 | -52.8 | 431.4* | 0.0
COc1ccc(-n2c3c(cc(C(=O)NCC(=O)c4ccccc4)c2=O)C(=O)CC(C)(C)C3)cc1 | 3.7 | -8.7 | 6.4 | -0.5 | 443.0* | -0.2
Cc1ccc(S(=O)(=O)N2[C@@H](c3ccccc3)C(C(=O)O)=CC[C@H]2c2ccc(Cl)cc2)cc1 | 5.9 | 13.9 | 32.9 | -3.0 | 376.9* | -1.5
C(=N\Nc1nc(-c2cccnc2)nc2ccccc12)/c1ccccc1 | 26.9 | x | 17.4 | 9.7 | -1.4 | x
Cc1cc(C)n(-c2ccc(C(=O)C(C#N)c3nc4ccccc4n3C)cc2)n1 (centres undefined) | 15.8 | 9.0 | 15.5 | 12.7 | 775.3* | 0.1
O=C(c1ccc(-n2ccnc2)cc1)N1CCCC(CO)(Cc2cccc(Cl)c2)C1 (centres undefined) | 31.7 | 6.7 | 28.7 | 4.5 | -4.2 | x
COc1cc(NC(=O)CSc2nnnn2Cc2ccccc2)cc(OC)c1 | -0.9 | -2.7 | 3.8 | -5.0 | x | x
COc1ccc(S(=O)(=O)NCC(=O)N(CC(=O)NCc2ccco2)Cc2ccccc2)cc1 | -9.9 | -4.3 | -8.5 | 0.8 | 642.2* | 0.3
CC(=O)/C(=N\Nc1ccccc1)Oc1ccc(Br)cc1 | 34.8 | x | -5.4 | -2.4 | -4.6 | x
CCc1ccc(C(=O)N/N=C/c2ccncc2)s1 | 4.1 | 12.2 | -8.5 | -14.3 | 21.2 | x
CCOC(=O)c1ccc(NC(=O)c2nc[nH]c2C(=O)N2CCc3ccccc3C2)cc1 | 19.0 | 19.9 | 16.0 | 24.1 | 371.0* | 0.3
CN(CP(=O)(O)C(O)c1ccccc1)S(C)(=O)=O (centres undefined) | 7.5 | x | 4.2 | 2.7 | 935.3* | 0.3
COc1ccc(CN(CC(=O)NCc2ccco2)C(=O)CCC(=O)Nc2nccs2)cc1 | 8.5 | -5.7 | 6.2 | -4.4 | 868.1* | 0.1
Fc1ccc2nc(C3CCN(Cc4nc(CC5CC5)no4)CC3)[nH]c2c1 | 8.5 | 3.9 | 13.7 | -15.2 | 459.6* | 0.1
Cc1onc(-c2ccccc2Cl)c1C(=O)N1CCc2ccccc2C1 | 32.4 | 8.9 | -2.0 | 21.2 | 680.1* | 0.2
